Data published in PubChem BioAssay.
Results filed as inconclusive are left out. Activity calls are given as the source filed them.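 Rule for the calls, unless noted: active = normalized viability below 100% at a tested concentration; inactive = the rest.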

What was measured:
[1] = growth inhibition of DIPG glioma cells, dose response, cell-based, SU-DIPG-XIII, MIPE4.0, CellTiter-Glo, qHTS (AID 1347061; cut-off not given, nearly all actives have AC50 up to about 37 µM;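 note: cells exposed to compound for 48 hours before readout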); details: SU-DIPG-XIII viability, CellTiter-Glo ATP luminescence
[2] = SU-DIPG-VI glioma cell viability, MIPE4.0 library, CellTiter-Glo luminescence, qHTS (AID 1347066; cut-off not given, nearly all actives have AC50 up to about 30 µM;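 note: cells exposed to compound for 48 hours before readout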); details: CellTiter-Glo ATP luminescence
[3] = growth inhibition of DIPG glioma cells, dose response, cell-based, JHH-DIPG-1, MIPE4.0, CellTiter-Glo, qHTS (AID 1347062; cut-off not given, nearly all actives have AC50 up to about 27 µM;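 for AC50: cells exposed to compound for two days before readout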); details: JHH-DIPG-1 viability, CellTiter-Glo ATP luminescence
[4] = growth inhibition of DIPG glioma cells, dose response, cell-based, SU-DIPG-IV, MIPE4.0, CellTiter-Glo, qHTS (AID 1347063; cut-off not given, nearly all actives have AC50 up to about 30 µM;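 note: compound exposure lasted 48 hours before the viability readout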); details: SU-DIPG-IV viability, CellTiter-Glo ATP luminescence
[5] = growth inhibition of DIPG glioma cells, dose response, cell-based, SU-DIPG-XIII, MIPE5.0, CellTiter-Glo, qHTS (AID 1347064; cut-off not given, nearly all actives have AC50 up to about 23 µM;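 note: cells exposed to compound for 48 hours before the viability read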); details: SU-DIPG-XIII viability, CellTiter-Glo ATP luminescence
[6] = viability loss in pontine glioma line – cell-based, SU-DIPG-XXV, MIPE5.0, CellTiter-Glo, qHTS, dose response (AID 1347065; cut-off not given, nearly all actives have AC50 up to about 26 µM;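 note: cells exposed to compound for 48 hours before ATP readout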); details: CellTiter-Glo ATP luminescence
[7] = JHH-DIPG-1 glioma cell viability, MIPE5.0 library, CellTiter-Glo luminescence, qHTS (AID 1347067; cut-off not given, nearly all actives have AC50 up to about 26 µM;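 note: cells exposed to compound for 48 hours before readout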); details: JHH-DIPG-1 glioma viability, CellTiter-Glo ATP luminescence
[8] = SU-DIPG-XXV glioma cell viability, MIPE5.0 library, qHTS (AID 1347068; cut-off not given, nearly all actives have IC50 up to about 30 µM;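 for IC50: cells exposed to compound for 48 hours before viability readout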)
[9] = sensitizers of A549 cells to miR-34 induction, primary screen, imaging, A549 dox-inducible miR-34, nuclei and caspase counts (AID 1347080;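 active = compounds whose cell count with miR-34 switched on is under 0.7 times the count with it off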); details: A549 miR-34 inducible, Hoechst nuclei count, 48 h
[10] = modifiers of HSF1 nuclear foci, imaging, Selleck Cancer Library (AID 1347162; in the data active = plate-normalised HSF1 focus index below about 0.46); details: human cells, at 10 µM; SSMD: measured here: HSF1 foci SSMD mean; cell count: measured here: cell number; plate-normalised HSF1 focus index: stronger effect = lower value
[11] = survival rescue of mitochondrial mutant cells in low glucose, primary screen, MELAS cybrids, Rieske KO mouse fibroblasts, CellTiter-Glo (AID 1508586;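 active = mean z-score across replicates of 1.96 or higher in either the MELAS or the Rieske mutant cell line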;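 note: z relative to plate mean and SD of compound and empty wells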)
[12] = ovarian cancer cell viability with rucaparib, profiling panel, oncology-focused library, rucaparib conditional (AID 1508598); details: patient-derived ovarian cancer cells, CellTiter-Glo viability, 144 h, stronger effect = lower value
[13] = stronger effect = lower value, cell number ratio, induced over uninduced
[14] = measured here: relative caspase fold change +Dox/-Dox
[15] = measured here: total cells with miR-34 induction, stronger effect = lower value
[16] = measured here: total cells without miR-34 induction
[17] = MELAS cybrid survival, CellTiter-Glo 48 h, stronger effect = higher value
[18] = Rieske KO mouse fibroblast survival, CellTiter-Glo 72 h

C[C@@H](O)[C@H]1C(=O)N2C(C(=O)OCOC(=O)C(C)(C)C)=C(SC3CN(C4=NCCS4)C3)[C@H](C)[C@H]12
inactive: outcome [1] | outcome [2]

Cc1cc(Nc2cc(NC(=O)c3c(Cl)cccc3Cl)ccn2)nc(N)n1
active: AC50 [3] 18.7 µM | AC50 [4] 18.7 µM | AC50 [5] 8.33 µM | AC50 [6] 9.34 µM | AC50 [7] 9.34 µM | IC50 [8] 18.6 µM

CC[C@@H]1/C=C(\C)C[C@H](C)C[C@H](OC)[C@H]2O[C@@](O)(C(=O)C(=O)N3CCCC[C@H]3C(=O)O[C@H](/C(C)=C/[C@@H]3CC[C@H](Cl)[C@H](OC)C3)[C@H](C)[C@@H](O)CC1=O)[C@H](C)C[C@@H]2OC
inactive: outcome [1] | outcome [2]

CC(C)C[C@H](NC(=O)c1cc2ccccc2s1)C(=O)N1CCN(C(=O)[C@H](CO)NS(=O)(=O)c2ccc(Cl)cc2Cl)CC1
active: AC50 [4] 20.9 µM | AC50 [6] 20.9 µM | AC50 [2] 23.5 µM
inactive: outcome [3]

C[C@@H](Cc1cc2c(c(C(N)=O)c1)N(CCCO)CC2)NCCOc1ccccc1OCC(F)(F)F
inactive: outcome [3] | outcome [4] | outcome [2]

Cn1cc(-c2ccncc2)c(-c2ccc(OCc3ccc4ccccc4n3)cc2)n1
inactive: outcome [3] | outcome [4] | outcome [2] | outcome [8]
active: AC50 [6] 23.5 µM

CO[C@H]1C[C@@H]2CC[C@@H](C)[C@@](O)(O2)C(=O)C(=O)N2CCCC[C@H]2C(=O)O[C@H]([C@@H](C)C[C@@H]2CC[C@@H](O)[C@H](OC)C2)CC(=O)[C@H](C)/C=C(\C)[C@@H](O)[C@@H](OC)C(=O)[C@H](C)C[C@H](C)/C=C/C=C/C=C/1C
3700: cell count [9, 16]
1.23: fold change [9, 14]
active: AC50 [3] 20.9 µM | AC50 [4] 20.9 µM | AC50 [6] 16.6 µM | AC50 [7] 23.5 µM
3690: cell count [9, 15]
inactive: fold change [9, 13] 0.999

CC(C)(N)c1ccc(-c2nc3ccccc3nc2-c2ccccc2)cc1
active: AC50 [3] 23.5 µM | AC50 [4] 26.4 µM | AC50 [6] 23.5 µM

Nc1nccc(Oc2ccc(NC(=O)c3c[nH]cc(-c4ccc(F)cc4)c3=O)cc2F)c1Cl
0.168: z-score [11, 18]
inactive: fold change [9, 13] 0.93 | plate-normalised HSF1 focus index [10] 0.991 | z-score [11, 17] -0.165 | viability ([12]; at 0.000305 µM, OCI-C5x cells, with rucaparib 10 µM, 100% = cells with rucaparib alone) 110% | viability ([12]; at 0.000305 µM, OCI-C5x cells, without rucaparib) 130% | viability ([12]; at 0.000305 µM, OCI-P5x cells, with rucaparib 20 µM, 100% = cells with rucaparib alone) 100% | viability ([12]; at 0.000305 µM, OCI-P5x cells, without rucaparib) 117% | viability ([12]; at 0.00122 µM, OCI-C5x cells, with rucaparib 10 µM, 100% = cells with rucaparib alone) 108% | viability ([12]; at 0.00122 µM, OCI-C5x cells, without rucaparib) 127% | viability ([12]; at 0.00122 µM, OCI-P5x cells, with rucaparib 20 µM, 100% = cells with rucaparib alone) 101% | viability ([12]; at 0.00122 µM, OCI-P5x cells, without rucaparib) 114% | viability ([12]; at 0.00488 µM, OCI-C5x cells, with rucaparib 10 µM, 100% = cells with rucaparib alone) 118% | viability ([12]; at 0.00488 µM, OCI-C5x cells, without rucaparib) 134% | viability ([12]; at 0.00488 µM, OCI-P5x cells, with rucaparib 20 µM, 100% = cells with rucaparib alone) 106% | viability ([12]; at 0.00488 µM, OCI-P5x cells, without rucaparib) 111% | viability ([12]; at 0.0195 µM, OCI-C5x cells, with rucaparib 10 µM, 100% = cells with rucaparib alone) 117% | viability ([12]; at 0.0195 µM, OCI-C5x cells, without rucaparib) 140% | viability ([12]; at 0.0195 µM, OCI-P5x cells, without rucaparib) 107% | viability ([12]; at 0.0781 µM, OCI-C5x cells, with rucaparib 10 µM, 100% = cells with rucaparib alone) 104% | viability ([12]; at 0.0781 µM, OCI-C5x cells, without rucaparib) 122% | viability ([12]; at 0.0781 µM, OCI-P5x cells, with rucaparib 20 µM, 100% = cells with rucaparib alone) 106% | viability ([12]; at 0.313 µM, OCI-C5x cells, with rucaparib 10 µM, 100% = cells with rucaparib alone) 133% | viability ([12]; at 0.313 µM, OCI-C5x cells, without rucaparib) 122% | viability ([12]; at 0.313 µM, OCI-P5x cells, with rucaparib 20 µM, 100% = cells with rucaparib alone) 102% | viability ([12]; at 1.25 µM, OCI-C5x cells, with rucaparib 10 µM, 100% = cells with rucaparib alone) 132% | viability ([12]; at 1.25 µM, OCI-C5x cells, without rucaparib) 123% | viability ([12]; at 1.25 µM, OCI-P5x cells, without rucaparib) 101% | viability ([12]; at 5 µM, OCI-C5x cells, with rucaparib 10 µM, 100% = cells with rucaparib alone) 149% | viability ([12]; at 5 µM, OCI-C5x cells, without rucaparib) 139%
-0.396: SSMD [10]
active: AC50 [3] 18.7 µM | AC50 [4] 16.6 µM | AC50 [5] 14.8 µM | AC50 [2] 26.4 µM | IC50 [8] 23.5 µM | viability ([12]; at 0.0195 µM, OCI-P5x cells, with rucaparib 20 µM, 100% = cells with rucaparib alone) 98.3% | viability ([12]; at 0.0781 µM, OCI-P5x cells, without rucaparib) 98.3% | viability ([12]; at 0.313 µM, OCI-P5x cells, without rucaparib) 99.4% | viability ([12]; at 1.25 µM, OCI-P5x cells, with rucaparib 20 µM, 100% = cells with rucaparib alone) 99.9% | viability ([12]; at 5 µM, OCI-P5x cells, with rucaparib 20 µM, 100% = cells with rucaparib alone) 59% | viability ([12]; at 5 µM, OCI-P5x cells, without rucaparib) 89.1%
7240: cell count [10]
0.882: fold change [9, 14]
7750: cell count [9, 15]
8330: cell count [9, 16]

Cc1ccccc1C(C(=O)NC1CCCC1)N(C(=O)Cn1cnc2ccccc21)c1cccc(F)c1 (stereo not given)
inactive: outcome [3] | outcome [4]

Nc1nc(OCc2ccccc2)c2[nH]cnc2n1
8910: cell count [9, 15]
inactive: outcome [3] | outcome [4] | outcome [6] | outcome [2] | outcome [7] | outcome [8] | fold change [9, 13] 0.895
9960: cell count [9, 16]
1.25: fold change [9, 14]

c1cc(N[C@@H]2CCNC2)nc(-c2cnc3ccc(-c4cn[nH]c4)cn23)c1
active: AC50 [3] 11.8 µM | AC50 [4] 14.8 µM | AC50 [5] 14.8 µM | AC50 [6] 16.6 µM | AC50 [2] 18.7 µM | AC50 [7] 16.6 µM | IC50 [8] 11.8 µM

CN(C)c1nc(Cc2ccc(NC(=O)c3ccc4ccccc4c3)cc2)nc(Cl)c1CC(=O)O
inactive: outcome [1] | outcome [2]

CCCNC(=O)Nc1ccc(Oc2ncnc3cc(OC)c(OC)cc23)cc1Cl
0.73: fold change [9, 14]
7400: cell count [9, 15]
0.0458: z-score [11, 18]
inactive: outcome [3] | outcome [4] | outcome [2] | outcome [8] | fold change [9, 13] 0.924 | z-score [11, 17] 0.782
active: AC50 [5] 20.9 µM | AC50 [7] 26.3 µM
8010: cell count [9, 16]

CCCCCCCc1ccc(CCc2cccc(O)c2C(=O)O)cc1
0.921: SSMD [10]
inactive: outcome [3] | outcome [4] | outcome [6] | outcome [7] | outcome [8] | plate-normalised HSF1 focus index [10] 1.06
6030: cell count [10]
